# Results: PubChem BioAssay
# Measured potencies and affinities stand elsewhere. Results filed as inconclusive are left out. Active and inactive are the calls of the source.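 The calls were made as follows, unless noted: active = fitted half-maximal concentration for viability loss no higher than twice the top valid dose, in every repeat run; inconclusive = repeat runs disagree, flat partial loss, or poor curve fit; inactive = the rest.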
# Assay: cytotoxicity in PAX8-dependent RMG-1 cells, dose response, cell-based, cherry-pick (AID 687029;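 active = signal drop whose fitted half-maximal concentration is at most twice the top valid dose, in every test run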;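 also: cells exposed to compound for 96 hours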)
# Conditions: RMG-1 viability, CellTiterGlo ATP luminescence, 96 h; series mostly up to 35 µM
row,Structure (SMILES),outcome
1,CCCN(CCC)Cc1c(C(=O)N/N=C/C(C)=C\c2ccco2)nnn1-c1nonc1N,inactive
2,CC1=C(C(=O)OC2CCCCC2)C(c2cccnc2)n2ncnc2N1 (stereo not drawn),inactive
3,O=C(Nc1cccc(NC(=O)c2ccc([N+](=O)[O-])o2)c1)c1ccco1,inactive
4,O=C(CCCN1C(=O)/C(=C/c2cccc(Br)c2)SC1=S)Nc1cccnc1,inactive
5,COc1cccc(/C=C2\SC(=S)N(CCC(=O)NCCc3ccc(O)cc3)C2=O)c1,inactive
6,Cc1ccccc1N=C1N=C(N)c2ccccc21,inactive
7,CCSc1nc(-c2ccccc2)nc(C(Cl)Cl)n1,inactive
8,O=C(CCc1ccc(S(=O)(=O)NCc2ccccc2)cc1)NCc1ccco1,inactive
9,C[C@H](CO)N1C[C@H](C)[C@@H](CN(C)Cc2ccncc2)Oc2ccc(NC(=O)Nc3ccc(C(F)(F)F)cc3)cc2CC1=O,inactive
10,COc1ccc(C(=O)N/N=C/c2ccc(OC)c(CN3CCN(c4ccc(F)cc4)CC3)c2)cc1,inactive
11,CN(Cc1ccccc1)N=Nc1nc[nH]c1C(N)=O,inactive
12,O=C(N/N=C/c1ccsc1)c1cc(-c2cccs2)nc2ccccc12,inactive
13,O=C(Nc1cccc(NC(=O)c2ccccc2Cl)c1)c1ccc([N+](=O)[O-])o1,inactive
14,Cc1ccc(-c2cn3cc(C)ccc3n2)cc1,inactive
15,C[C@@H]1CCCCO[C@@H](CN(C)Cc2ccc(Cl)c(Cl)c2)[C@H](C)CN([C@@H](C)CO)C(=O)c2cc(NC(=O)CCC(F)(F)F)ccc2O1,inactive
16,C=C1C(=O)O[C@@H]2[C@H]1CC[C@H](C)[C@]1(O)CCC(=O)[C@@]21C,inactive
17,C=CC(=O)N1C/C(=C/c2ccc(Cl)cc2)C(=O)/C(=C\c2ccc(Cl)cc2)C1,inactive
18,Cc1ccc2c(c1C)-c1c(ccc(C)c1C)C(=O)C2=O,inactive
19,COc1cc(Cl)c(NC2=CC(=O)C(=O)c3ccccc32)c(OC)c1,inactive
20,O=C(Nc1ccc(Cl)cc1)Nc1ccc(N2CCCC2)c(S(=O)(=O)Nc2ccccc2Cl)c1,inactive

row,Structure (SMILES),outcome
1,C[C@@H]1CCCCO[C@@H](CN(C)Cc2ccc3c(c2)OCO3)[C@H](C)CN([C@@H](C)CO)C(=O)c2cc(NC(=O)Nc3ccc(C(F)(F)F)cc3)ccc2O1,inactive
2,O=C(Nc1cccc(C2=NCCN2)c1)Nc1cccc(C2=NCCN2)c1,inactive
3,CCC(OC(=O)c1ccc(S(C)(=O)=O)c([N+](=O)[O-])c1)C(=O)NC1C2CC3CC(C2)CC1C3 (stereo not drawn),inactive
4,C=C1C2(C(=O)Nc3ccc(SC(F)F)cc3)CCC(C2)C1(C)C (stereo not drawn),inactive
5,Cc1ccc2c(CC(=O)OCC(=O)Nc3ccc(Cl)cn3)coc2c1,inactive
6,Cn1c(CCN2CCN(c3ccccn3)CC2)nc2cc(NS(=O)(=O)c3ccc(Cl)cc3)ccc21,inactive
7,Cc1ccc(NC(=O)c2ccc([N+](=O)[O-])s2)cc1S(=O)(=O)N1CCOCC1,inactive
8,O=C1c2ccccc2C(=O)c2[nH]c(=O)[nH]c21,inactive
9,Cc1[nH]nc2nc(SCC(=O)NC3CCCCC3)n(-c3ccc(Br)cc3)c(=N)c12,inactive
10,CC(C)OCCCNC(=O)c1cccc(NC(=O)c2ccccc2)c1,inactive
11,Oc1ccc(C[C@H]2CNC(=S)N2CC2CCCN2C[C@H](Cc2ccccc2)N2C[C@H](Cc3ccc(O)cc3)N(CCc3ccccc3)C2=S)cc1 (stereo partly drawn),inactive
12,O=C(Nc1ccc(F)cc1)c1nc(S(=O)(=O)Cc2ccccc2)ncc1Cl,inactive
13,COC(=O)C1=C(SC)N(c2ccccc2)C(c2ccccc2)CC1=O (stereo not drawn),inactive
14,C=C1C(=O)[C@@]23[C@H](O)C[C@@H]4C(C)(C)CC[C@H](O)[C@@]4(C)[C@@H]2CC[C@@H]1[C@H]3O,inactive
15,CC(C)c1ccc(/C=C(\c2nc3ccccc3[nH]2)S(=O)(=O)c2ccccc2)cc1,inactive
16,O=C(NC1CC1)c1ccc2c(c1)C1C3CCC(C3)C1C(c1ccccc1)N2 (stereo not drawn),inactive
17,O=C(NCCC1CCCCN1S(=O)(=O)c1ccc(Cl)cc1)C(=O)NCc1ccncc1 (stereo not drawn),inactive
18,Nc1ncnc2c(C3OC(CO)C(O)C3O)scc12 (stereo not drawn),inactive
19,COc1ccccc1-c1ccc(OCCCN2CCC(C(O)(c3ccccc3)c3ccccc3)CC2)cc1,inactive

# Assay: cytotoxicity in IOSE-T80 ovarian epithelial cells, dose response, selectivity assay for PAX8 inhibitor project, cell-based, cherry-pick (AID 687032);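 also: cells exposed to compound for 96 h before reading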
# Conditions: CellTiterGlo ATP luminescence, 96 h; series mostly up to 35 µM
row,Structure (SMILES),outcome
1,CCCN(CCC)Cc1c(C(=O)N/N=C/C(C)=C\c2ccco2)nnn1-c1nonc1N,inactive
2,CC1=C(C(=O)OC2CCCCC2)C(c2cccnc2)n2ncnc2N1 (stereo not drawn),inactive
3,O=C(Nc1cccc(NC(=O)c2ccc([N+](=O)[O-])o2)c1)c1ccco1,inactive
4,O=C(CCCN1C(=O)/C(=C/c2cccc(Br)c2)SC1=S)Nc1cccnc1,inactive
5,COc1cccc(/C=C2\SC(=S)N(CCC(=O)NCCc3ccc(O)cc3)C2=O)c1,inactive
6,Cc1ccccc1N=C1N=C(N)c2ccccc21,inactive
7,CCSc1nc(-c2ccccc2)nc(C(Cl)Cl)n1,inactive
8,O=C(CCc1ccc(S(=O)(=O)NCc2ccccc2)cc1)NCc1ccco1,inactive
9,C[C@H](CO)N1C[C@H](C)[C@@H](CN(C)Cc2ccncc2)Oc2ccc(NC(=O)Nc3ccc(C(F)(F)F)cc3)cc2CC1=O,inactive
10,COc1ccc(C(=O)N/N=C/c2ccc(OC)c(CN3CCN(c4ccc(F)cc4)CC3)c2)cc1,inactive
11,CN(Cc1ccccc1)N=Nc1nc[nH]c1C(N)=O,inactive
12,O=C(N/N=C/c1ccsc1)c1cc(-c2cccs2)nc2ccccc12,inactive
13,O=C(Nc1cccc(NC(=O)c2ccccc2Cl)c1)c1ccc([N+](=O)[O-])o1,inactive
14,Cc1ccc(-c2cn3cc(C)ccc3n2)cc1,inactive
15,C[C@@H]1CCCCO[C@@H](CN(C)Cc2ccc(Cl)c(Cl)c2)[C@H](C)CN([C@@H](C)CO)C(=O)c2cc(NC(=O)CCC(F)(F)F)ccc2O1,inactive
16,C=C1C(=O)O[C@@H]2[C@H]1CC[C@H](C)[C@]1(O)CCC(=O)[C@@]21C,inactive
17,C=CC(=O)N1C/C(=C/c2ccc(Cl)cc2)C(=O)/C(=C\c2ccc(Cl)cc2)C1,inactive
18,Cc1ccc2c(c1C)-c1c(ccc(C)c1C)C(=O)C2=O,inactive
19,COc1cc(Cl)c(NC2=CC(=O)C(=O)c3ccccc32)c(OC)c1,inactive
20,O=C(Nc1ccc(Cl)cc1)Nc1ccc(N2CCCC2)c(S(=O)(=O)Nc2ccccc2Cl)c1,inactive

row,Structure (SMILES),outcome
1,C[C@@H]1CCCCO[C@@H](CN(C)Cc2ccc3c(c2)OCO3)[C@H](C)CN([C@@H](C)CO)C(=O)c2cc(NC(=O)Nc3ccc(C(F)(F)F)cc3)ccc2O1,inactive
2,O=C(Nc1cccc(C2=NCCN2)c1)Nc1cccc(C2=NCCN2)c1,inactive
3,CCC(OC(=O)c1ccc(S(C)(=O)=O)c([N+](=O)[O-])c1)C(=O)NC1C2CC3CC(C2)CC1C3 (stereo not drawn),inactive
4,C=C1C2(C(=O)Nc3ccc(SC(F)F)cc3)CCC(C2)C1(C)C (stereo not drawn),inactive
5,Cc1ccc2c(CC(=O)OCC(=O)Nc3ccc(Cl)cn3)coc2c1,inactive
6,Cn1c(CCN2CCN(c3ccccn3)CC2)nc2cc(NS(=O)(=O)c3ccc(Cl)cc3)ccc21,inactive
7,Cc1ccc(NC(=O)c2ccc([N+](=O)[O-])s2)cc1S(=O)(=O)N1CCOCC1,inactive
8,O=C1c2ccccc2C(=O)c2[nH]c(=O)[nH]c21,inactive
9,Cc1[nH]nc2nc(SCC(=O)NC3CCCCC3)n(-c3ccc(Br)cc3)c(=N)c12,inactive
10,CC(C)OCCCNC(=O)c1cccc(NC(=O)c2ccccc2)c1,inactive
11,Oc1ccc(C[C@H]2CNC(=S)N2CC2CCCN2C[C@H](Cc2ccccc2)N2C[C@H](Cc3ccc(O)cc3)N(CCc3ccccc3)C2=S)cc1 (stereo partly drawn),inactive
12,O=C(Nc1ccc(F)cc1)c1nc(S(=O)(=O)Cc2ccccc2)ncc1Cl,inactive
13,COC(=O)C1=C(SC)N(c2ccccc2)C(c2ccccc2)CC1=O (stereo not drawn),inactive
14,C=C1C(=O)[C@@]23[C@H](O)C[C@@H]4C(C)(C)CC[C@H](O)[C@@]4(C)[C@@H]2CC[C@@H]1[C@H]3O,inactive
15,CC(C)c1ccc(/C=C(\c2nc3ccccc3[nH]2)S(=O)(=O)c2ccccc2)cc1,inactive
16,O=C(NC1CC1)c1ccc2c(c1)C1C3CCC(C3)C1C(c1ccccc1)N2 (stereo not drawn),inactive
17,O=C(NCCC1CCCCN1S(=O)(=O)c1ccc(Cl)cc1)C(=O)NCc1ccncc1 (stereo not drawn),inactive
18,Nc1ncnc2c(C3OC(CO)C(O)C3O)scc12 (stereo not drawn),inactive
19,COc1ccccc1-c1ccc(OCCCN2CCC(C(O)(c3ccccc3)c3ccccc3)CC2)cc1,inactive
